Measured values published in PubChem BioAssay AID777 (Sanford-Burnham Center for Chemical Genomics, 2007).
Among all 96,000 compounds or so, about 19,000 (20%) were called active.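 The calls were made as follows: active = blocking of liver enzyme CYP2C9 beyond about 50% at 5 µM (limit read from the data); inactive = the rest.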 Only a sample is shown.

These molecules were tested against Cytochrome P450 2C9 (Homo sapiens) (UniProt P11712) (assay: blockers of cytochrome P450 2C9 activity – biochemical, luminescence, ADME assay, primary screen (AID 777)). Details: CYP2C9 Supersomes, luciferin-H conversion, at 5 µM, stronger effect = higher value.
Sequence of Cytochrome P450 2C9 (Homo sapiens) (P11712 whole entry, looked up): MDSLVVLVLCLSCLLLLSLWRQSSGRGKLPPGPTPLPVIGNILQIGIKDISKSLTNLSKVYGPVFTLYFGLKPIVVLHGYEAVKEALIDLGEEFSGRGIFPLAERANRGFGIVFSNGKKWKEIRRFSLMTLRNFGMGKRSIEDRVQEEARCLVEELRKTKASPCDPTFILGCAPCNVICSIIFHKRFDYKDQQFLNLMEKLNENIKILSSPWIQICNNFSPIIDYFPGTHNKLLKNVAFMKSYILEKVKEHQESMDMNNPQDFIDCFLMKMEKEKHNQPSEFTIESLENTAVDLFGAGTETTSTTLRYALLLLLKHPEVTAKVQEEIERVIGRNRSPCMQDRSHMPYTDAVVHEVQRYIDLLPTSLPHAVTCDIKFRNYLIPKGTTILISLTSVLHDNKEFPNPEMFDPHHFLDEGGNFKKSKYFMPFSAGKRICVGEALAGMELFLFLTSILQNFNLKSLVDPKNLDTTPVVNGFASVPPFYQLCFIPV

Row | Compound | inhibition
1 | COc1ccc(C2=NOC(C(=O)NCc3ccco3)C2)cc1OC (configuration not stated) | -31.2% (inactive)
2 | COc1ccc(/C=N\NC(=O)c2sc(N)nc2C)cc1OC | 5.4% (inactive)
3 | Cc1cccc2nc(CNc3ccc(F)cc3)cn12 | 38.8% (inactive)
4 | Cc1cc(C)c2nc(SCCC#N)nc(C)c2c1 | -19.9% (inactive)
5 | O=C(CC1OC(=O)c2ccccc21)NC1CCCCC1 (configuration not stated) | -99.1% (inactive)
6 | CC1(C)CCCC2=C1CC1C(=O)N(c3ccccc3)C(=O)C1C2 (configuration not stated) | 90.7% (active)
7 | O=S(=O)(NCCNS(=O)(=O)c1ccccc1)c1ccccc1 | 34.1% (inactive)
8 | C=CCSc1nc2c(c(=O)[nH]1)C(C(C)C)C(C#N)=C(N)O2 (configuration not stated) | 17.7% (inactive)
9 | CCCCNC(=O)CSc1nccn1Cc1ccccc1 | 23% (inactive)
10 | CCNS(=O)(=O)c1ccc(NC(=O)Nc2cccc(C(F)(F)F)c2)cc1 | 34.1% (inactive)
11 | CCOc1ccc(CNC(=O)C2CCC(=O)N2C2CCCC2)cc1OC (configuration not stated) | 4.4% (inactive)
12 | CCCCCN1CC(O)=C(c2nc(-c3ccc(Cl)cc3)cs2)C1=N | 62.1% (active)
13 | Cc1nnc(SCc2nc3ccccc3nc2C)s1 | -5.7% (inactive)
14 | C=CCn1c(COc2cccc3cccnc23)nnc1SCC(=O)OC | -306% (inactive)
15 | CSc1ccc(Cl)c(C(=O)OCC(=O)N2CC(C)OC(C)C2)c1 (configuration not stated) | -24.7% (inactive)
16 | Cc1no[n+]([O-])c1COc1ccccc1/C=C1\NC(=S)NC1=O | 30.2% (inactive)
17 | COc1ccc(NC(=O)/C(Cl)=C(/Cl)S(=O)Cc2ccc(C)cc2)cn1 (configuration not stated) | 52.9% (active)
18 | C/C(=N\O)C1(C)N(O)C(C)(C)C(c2ccc(Br)cc2)=[N+]1[O-] (configuration not stated) | -4.6% (inactive)
19 | CC(=O)N(CC1CCCO1)C1(C(=O)NC2CCCC2)CCCCC1 (configuration not stated) | -7.3% (inactive)
20 | C=C(C)CSc1nc(N)c2c3c(sc2n1)CCC3 | 51.5% (active)
21 | CN=C1SC(CC(=O)Nc2ccc(C(=O)O)cc2)C(=O)N1C (configuration not stated) | 8.3% (inactive)
22 | O=C1CCCCC(=O)c2ccccc2N1 | 14.5% (inactive)
23 | CCOC(=O)c1sc(=S)n(-c2cccc(OC)c2)c1N | -20.4% (inactive)
24 | COC(CCN(C)C)(c1ccccc1)c1ccccc1 | -2.1% (inactive)
25 | CC(N=Cc1nc(-c2ccccc2)oc1O)c1ccccc1 (configuration not stated) | 66.7% (active)
26 | Cc1nnc(SCC(=O)NC2CCCC2)s1 | 11.5% (inactive)
27 | O=C(c1cnn2ccccc12)N1CCc2ccccc21 | -42.7% (inactive)
